This passage reports growth results from PubChem BioAssay (NCI).

The panel holds about 83,000 compounds, 20% with a hit somewhere; the sample as a whole holds those more often.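 Treatment: one concentration, 48 hours, 96-well format. Scoring: percent growth, with anything below 10 considered active.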 A number with no mark means an inactive call. Calls of active or inactive are those of the source.

What all share (assay): NCI-60 one-dose screen, 48 h (100 = growth as untreated, 0 = no growth, -100 = all killed)
What all share (conditions): 10 µM unless noted

The subject of experiment [1] is SR leukemia.
Experiment [2] relates to OVCAR-8 ovarian.
In experiment [3] the test system is OVCAR-5 ovarian.
Experiment [4] has as its system OVCAR-4 ovarian.
Experiment [5] relates to SK-OV-3 ovarian.
Experiment [6] relates to IGROV1 ovarian.
In experiment [7] the test system is OVCAR-3 ovarian.
The subject of experiment [8] is HS 578T breast.
Experiment [9] deals with NCI/ADR-RES ovarian.
Experiment [10] has as its system T-47D breast.
Experiment [11] deals with BT-549 breast.
Experiment [12] concerns SW-620 colon.
Experiment [13] has as its system MCF7 breast.
The test system of experiment [14] is HCT-116 colon.
Experiment [15] concerns HCC-2998 colon.
For experiment [16], the system named is KM12 colon.
In experiment [17] the test system is RPMI-8226 leukemia.
Experiment [18] has as its system MDA-MB-435 melanoma.

Regarding `CCC(=O)Nc1cc(Nc2cc(NC3CC3)n3ncc(C#N)c3n2)ccc1C`, the growth in [1] was 24.5%; in experiment [2], 43.4%; in experiment [3], 18.4%; in experiment [4], 17.1%; in [5], 21.6%; in [6], 6.78% (active). The growth in experiment [7] was 26.2%; in [8], -17.4% (active); in experiment [9], 44.2%; in experiment [10] it was 6.41% (active); in [11], 29.5%; in [12] it was 17.4%. For the same compound, the growth in experiment [13] is 3.83% (active); in experiment [14], 19.2%; in [15], 41.6%; in experiment [16], 32.5%.
With `CCOC(=O)C1=C(C)Nc2nnc(Nc3ccccc3)n2C1c1ccccc1` (centres undefined), the growth in [17] is 77%; in experiment [2], 72.5%; in experiment [3] it was 91.2%; in experiment [4], 34.6%; in experiment [5], 94.6%; in experiment [6], 62.8%. Also, the growth in [7] was 5.94% (active); in experiment [8] it was 75.8%; in [9] it was 70.8%; in experiment [10] it was 58.2%; in experiment [11] it was 84%; in [18] it was 86.8%. The growth in [12] was 35.2%; in experiment [13], 55.7%; in [14] it was 7.91% (active); in experiment [15] it was 105%; in experiment [16], 94.7%.
With `CC1=C2C(=C[C@@](C)(COS(N)(=O)=O)[C@@H]2O)C(=O)[C@](C)(O)C12CC2`, the growth in experiment [1] was 102%; in [2], 74.3%; in experiment [3], 41.4%; in experiment [4], 80.8%; in experiment [6], 60.7%; in experiment [7], 62.6%. For the same compound, the growth was 104% in [8]; 63.5% in [9]; 71.8% in [10]; 60.2% in [11]; 85.3% in experiment [12]; 61.7% in experiment [13]. For the same compound, the growth was 70% in experiment [14], 61.7% in [15] and 99.5% in experiment [16].
With `C#C[C@]1(O)CC[C@H]2[C@@H]3CC=C4c5sc(C6CC6)nc5CC[C@]4(C)[C@H]3CC[C@@]21C`, the growth in experiment [1] is 46.5%; in experiment [2], 88.3%; in experiment [3], 85.7%; in [4], 107%; in experiment [5], 116%; in experiment [6] it was 97.9%. Further, the growth in [7] is 89.2%; in [8] it was 68.1%; in experiment [9], 84.6%; in experiment [10], 73.8%; in [11], 90.5%; in experiment [12] it was 91.2%. Moreover, the growth was 64.7% in experiment [13], 71.4% in [14], 83.6% in [15] and 57.4% in experiment [16].
Take `Cc1cc(F)cc(NS(=O)(=O)c2ccc(-c3cnc(C4CC4)o3)cc2)c1`: the growth was 27.5% in [1]; 35.8% in [2]; 43% in experiment [3]; 49.6% in experiment [4]; 58.2% in experiment [5]; 32.4% in experiment [6]. Also, the growth in experiment [7] was -10.1% (active); in experiment [8] it was 34.1%; in experiment [10], 26.7%; in [11], 48.8%; in [18] it was -20.9% (active); in experiment [12] it was 24.7%. Moreover, the growth in experiment [13] is 21.4%; in experiment [14] it was 19.5%; in [15] it was 24.9%; in experiment [16] it was 18.3%.
Turning to `O=S(=O)(Nc1ccc(I)c(Cl)c1)c1ccc(-c2cnc(C3CC3)o2)cc1`, the growth in experiment [1] is 27.9%; in experiment [2], 38.9%; in experiment [3], 45.2%; in [4] it was 56.8%; in [5], 50.2%; in experiment [6], 36.3%. In addition, the growth is -9.98% (active) in experiment [7]; 17.9% in experiment [8]; 14.6% in experiment [9]; 26.9% in [10]; 57.1% in experiment [11]; 15.3% in experiment [12]. Also, the growth was 17% in experiment [13], 26.6% in [14], 59.1% in experiment [15] and 32% in experiment [16].
In the case of `CCOC(=O)Nc1ccc(-c2nc(-c3cccc(O)c3)c(-c3ccnc(Br)c3)[nH]2)cc1`, the growth is 9.74% (active) in [1]; 10.7% in [2]; 85% in [3]; 13.6% in experiment [4]; 41.2% in experiment [5]; 33% in experiment [6]. Besides, the growth in experiment [7] is 14.6%; in experiment [8], -2.07% (active); in experiment [9], 63.5%; in [10], 14%; in experiment [11], 35.4%; in [12] it was 28.2%. The growth in [13] is 13.9%; in experiment [14] it was 19.2%; in experiment [15], 56.2%; in experiment [16] it was 22.3%.
As to `O=S(=O)(Nc1ccc2c(c1)OC(F)(F)O2)c1ccc(-c2cnc(C3CC3)o2)cc1`, the growth in experiment [1] was 27.8%; in [2], 56.3%; in experiment [3] it was 73.2%; in experiment [4], 59.4%; in experiment [5] it was 65.6%; in [6], 42.8%. Moreover, the growth in experiment [7] is 20.3%; in [8], 40.6%; in [9] it was 24.7%; in experiment [10], 31.6%; in [11], 52.1%; in experiment [12], 23.7%. Also, the growth in experiment [13] is 19.9%; in experiment [14], 23.7%; in experiment [15] it was 72.8%; in experiment [16] it was 30.9%.
For `O=S(=O)(Nc1cc(Cl)c(F)c(Cl)c1)c1ccc(-c2cnc(C3CC3)o2)cc1`, the growth in experiment [1] was 36%; in [2], 44.5%; in experiment [3], 48.4%; in [4] it was 58.3%; in experiment [5] it was 72.8%; in [6], 43.5%. The growth in experiment [7] is 15.4%; in experiment [8], 30.5%; in [9], 26.8%; in experiment [10], 29.8%; in experiment [11], 66.8%; in experiment [12], 23.8%. The growth in experiment [13] is 20.2%; in [14], 27.3%; in experiment [15], 67.4%; in [16] it was 26.1%.
